Tau FP inhib: blocks human tau fibril formation measured by polarization; AID 1468; Potency, µM (top dose mostly 57.7 µM), usual class: inhibitors; K18 P301L tau heparin fibrillization, Alexa594 FP, 6 h; 0.39% of 280,000 active; also: nearly all actives have a fitted effect of over 55% in size
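FP of Alexa 594-tau after heparin (20 uM) induction. Substrate: human K18 P301L, 15 uM unlabeled, 0.24 uM labeled. Buffer 100 mM sodium acetate pH 7. 6 hr, 37 C.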
Tau ThT inhib: blocks human tau fibril formation measured by thioflavin T; recombinant tau K18 P301L, heparin-induced fibrillization, ThT fluorescence; Potency, µM (series often up to 57.4 µM), actives largely listed as inhibitors; 2.1% of 270,000 active; AID 1460; also: nearly all actives have a fitted effect of over 55% in size
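In this qHTS, human K18 P301L tau is incubated with compound and heparin for 6 hr at 37 C, and Thioflavin T fluorescence then reports fibril load.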
FBPA coupling cs: inhibits coupling enzyme system, counter-screen for aldolase hits | activity change, negative = inhibition, % at 58.2 µM, hits read low | coupling enzyme system counterscreen, AmpLite Red fluorescence | 0.67% of 290,000 active | AID 2472; in the data active = activity change below about -30%
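Fluorescence at 525 nm excitation and 598 nm emission measured inhibition of the coupled detection system without aldolase. Compounds (at 57.5 uM final) were preincubated 10 min at room temperature with coupling enzyme reagent before a 20 min substrate/AmpLite Red step.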
USP1-UAF1 inh: USP1/UAF1 (human) deubiquitinase inhibition; O94782; recombinant USP1/UAF1, Ub-Rhodamine cleavage fluorescence; Potency, µM (highest dose often 57.1 µM), usual class: inhibitors; 0.23% of 390,000 active; AID 743255; also: nearly all actives have a fitted effect of over 60% in size
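Step one: compound is pinned into 1nM USP1/UAF1 in HEPES pH 7.8 buffer with TCEP. Step two: 15 min room-temperature incubation. Step three: Ub-Rho (150nM final) starts cleavage, tracked by fluorescence over six one-minute reads.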
Tau fluor cs: counter-screen for tau fibril formation inhibitors. tau K18 P301L Alexa594 fluorescence, heparin fibrillization. Potency, µM (highest dose often 57.7 µM). 0.93% of 280,000 active. AID 1463; also: nearly all actives have a fitted effect of over 55% in size
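Human tau K18 P301L (15 uM unlabeled, 0.24 uM Alexa 594-labeled) in 100 mM sodium acetate pH 7 with 20 uM heparin, 6 hr at 37 C. ThT 30 uM added, 1 hr ambient; Alexa 594 FP and total fluorescence read at 555/632 nm.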
Each line names hits and unclear results; the compound was inactive in the other large screens; [ ] = dose if it differs, or a comment. The list is not random: actives were taken first. Their share in the collection is about 2.3%. Unless noted, calls follow the shape of the dose curve; as a rule, active = well fitted curve in the direction sought with a large enough effect; inconclusive = small, poorly fitted or top-dose-only effect, or another doubt; inactive = no such curve, though single readings can be large; an effect the other way counts as inactive or inconclusive.

Cc1ccc(C)c(NC(=S)/C(=C(\[O-])c2ccc(Cl)s2)[n+]2ccccc2)c1	Tau ThT inhib inconclusive, FBPA coupling cs -40, USP1-UAF1 inh inconclusive
COc1ccc2c(c1OC)C(Cc1ccccc1)N1CCc3cc4c(cc3C1C2)OCO4 (stereo not drawn)	Tau FP inhib inconclusive, Tau ThT inhib 15.8µM, Tau fluor cs inconclusive (no result: USP1-UAF1 inh)
Cc1ccc(N2CCN(S(=O)(=O)c3cccc4ccccc34)CC2)cc1Cl	Tau ThT inhib inconclusive (no result: FBPA coupling cs)
COc1cccc(NC(=O)Cn2c(=O)n(Cc3ccco3)c(=O)c3cc(OC)c(OC)cc32)c1	Tau FP inhib inconclusive, Tau fluor cs inconclusive (no result: FBPA coupling cs)
CCN(CC)CCCN1C=C2C(=O)C(C)(OC(=O)c3cccs3)C(=O)C=C2C=C1CCCC(=O)OC (stereo not drawn)	none (no result: USP1-UAF1 inh)
Cc1ccc(Cl)cc1NS(=O)(=O)c1ccc(N2CCCCS2(=O)=O)cc1	none (no result: FBPA coupling cs)
Cc1cc([N+](=O)[O-])cc(/C=N\NC(=O)C2COc3ccccc3O2)c1O (stereo not drawn)	Tau ThT inhib 13µM, Tau fluor cs inconclusive
CC(/C=C1\SC(=S)N(NC(=O)c2ccc(C)cc2)C1=O)=C\c1ccccc1	Tau ThT inhib inconclusive
C[C@@H](NC(=O)C(=O)c1c[nH]c2ccccc12)c1ccccc1	none (no result: Tau FP inhib, Tau ThT inhib, FBPA coupling cs, Tau fluor cs)
Cn1c(C(=O)NCCN2CCc3ccccc3C2)cc2c(=O)n(C)c3ccccc3c21	Tau ThT inhib inconclusive, FBPA coupling cs -30
Cc1ccc2[nH]c(C)c(/C=N/Nc3nc4ccccc4s3)c2c1	Tau FP inhib inconclusive, Tau ThT inhib 14µM, Tau fluor cs 10µM[quencher]
FC(F)Sc1ccc(NC(=S)NCC2CCCCC2)cc1	Tau FP inhib inconclusive, Tau fluor cs 14µM[quencher]
CSc1nnc(C)c(/C=C/Nc2ccc(Cl)cc2)n1	Tau ThT inhib 16µM, USP1-UAF1 inh inconclusive
CCn1c(=N)c(C(=O)NC2CCCC2)cc2c(=O)n3cc(C)ccc3nc21	none (no result: FBPA coupling cs)
COCCNC(=S)N(CCc1c(C)[nH]c2ccc(Cl)cc12)Cc1cccs1	Tau fluor cs 8.91µM[quencher]
COc1ccc(Nc2ncc(C(=O)Nc3cccc(OC)c3)c3ccccc23)cc1	Tau ThT inhib inconclusive, Tau fluor cs 14µM[quencher] (no result: FBPA coupling cs)
Cc1ccc(C(=O)Nc2cccc(O)c2)cc1S(=O)(=O)N1CCCCCC1	Tau FP inhib inconclusive
CCN(CC)c1ccc(/C=N/NC(=O)Cc2nnc(NC(=O)Nc3ccccc3)s2)cc1	Tau ThT inhib inconclusive, Tau fluor cs 7.1µM[quencher]
COc1ccc(C2=CSC3=C(C(=O)c4cccc(S(=O)(=O)N(C)C)c4)CCN23)cc1	Tau FP inhib inconclusive, Tau ThT inhib 25µM, Tau fluor cs inconclusive
COC(=O)c1ccc(-c2nc(O)c(C)s2)cc1	Tau FP inhib inconclusive, Tau ThT inhib 13µM
CNc1ccc(/C=C2\CSc3ccccc3C2=O)cc1[N+](=O)[O-]	Tau ThT inhib 2.5µM
Cc1nnc(N/N=C/c2cc([N+](=O)[O-])c(N3CCC(C)CC3)cc2N2CCC(C)CC2)n1N	Tau ThT inhib 18µM, FBPA coupling cs -45, Tau fluor cs inconclusive
COc1ccc(N2CCN(C(=O)c3cc(S(=O)(=O)N4CCC(C)CC4)cn3C)CC2)cc1	none (no result: FBPA coupling cs)
NC(=O)c1ccc(Oc2cccc3cccnc23)c([N+](=O)[O-])c1	Tau ThT inhib inconclusive
CSc1nnc(C)c(/C=C/Nc2ccc(F)cc2)n1	Tau ThT inhib inconclusive
CCCOc1ccc(CNC(=O)c2[nH]c3cc(OC)ccc3c2Sc2ccccc2)cc1	none (no result: FBPA coupling cs)
S=C(c1ccc(-c2cc(Cl)ccc2Cl)o1)N1CCOCC1	Tau ThT inhib inconclusive
Cc1ccc(-n2nc(C(=O)N3CCN(c4cc(Cl)ccc4C)CC3)c(=O)n(C)c2=O)cc1	none (no result: FBPA coupling cs)
COc1ccc(-c2csc(NC(=O)C3CC(=O)N(c4ccc5c(c4)OCCO5)C3)n2)cc1 (stereo not drawn)	Tau ThT inhib inconclusive, Tau fluor cs inconclusive
O=[N+]([O-])c1ccccc1/C=N/N1CCN(c2ccc(Cl)cc2)CC1	Tau ThT inhib 11.2µM, Tau fluor cs inconclusive
Brc1csc(/C=N/Nc2nc3ccccc3s2)c1	Tau ThT inhib inconclusive, Tau fluor cs 7.9µM[quencher]

Bioassay records: PubChem BioAssay, National Center for Advancing Translational Sciences (NCATS)
